The supplement of paper PMC12340641
Counter-ions that a name gives are not always drawn.

Experiments:
[1] = biological target: IKZF1 (dCK*-IKZF1 fusion in HEK293FT) (UniProt Q13422); experiment: inhibition of IKZF1 HTRF signal (DMSO = 0%, pomalidomide 10 uM = 100%); higher = lower IKZF1 protein level; conditions: compound concentration: 5 uM, overnight (~20 h)
In short: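 Percent inhibition of IKZF1 signal was calculated per plate with vehicle and a reference degrader as anchors. The anchors were 0% for vehicle and 100% for the degrader, applied to background-subtracted 665/620 nm time-resolved FRET ratios from a commercial HTRF total-IKZF1 kit. Signal came from HEK293FT cells stably expressing an IKZF1 fusion, treated overnight at 37 °C with 5 μM compound in single wells of 384-well plates.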

HEK293FT dCK*-only = experiment: relative growth in counter assay (no AraC = 100%, AraC + DMSO = 0%); higher = more growth rescue independent of IKZF1; conditions: compound concentration: 5 uM; AraC concentration: 0.3 uM; overnight pretreatment + 4 days AraC
In short: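 Nuclei were counted by imaging after Hoechst 33342 staining on day 5, in HEK293FT cells (300/well, 384-well) expressing only an engineered kinase construct. Compound at 5 μM went in 2 h after seeding, followed after overnight at 37 °C by a nucleoside suicide substrate at 0.3 μM plus medium for 4 days. Per plate, wells lacking suicide substrate defined 100% and those with substrate plus vehicle defined 0%.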

HEK293FT dCK*-IKZF1 = experiment: relative growth recovery (pomalidomide 10 uM = 100%, DMSO = 0%); higher = more growth rescue (IKZF1 fusion degradation); conditions: compound concentration: 5 uM; AraC concentration: 0.3 uM; overnight pretreatment + 4 days AraC
In short: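 Means of duplicates from different days are given for growth recovery, normalised per plate against a reference degrader and vehicle. The reference degrader set the 100% level and vehicle the 0% level. HEK293FT cells stably expressing a deoxycytidine kinase–IKZF1 fusion (300/well, 384-well) received 5 μM compound 2 h after seeding and, after overnight at 37 °C, 0.3 μM of a nucleoside suicide substrate plus medium for 4 days. Nuclei stained with Hoechst 33342 were then counted by whole-well imaging on day 5.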

Chain of IKZF1 (dCK*-IKZF1 fusion in HEK293FT) (Q13422 whole entry, looked up, the tested form may be a part): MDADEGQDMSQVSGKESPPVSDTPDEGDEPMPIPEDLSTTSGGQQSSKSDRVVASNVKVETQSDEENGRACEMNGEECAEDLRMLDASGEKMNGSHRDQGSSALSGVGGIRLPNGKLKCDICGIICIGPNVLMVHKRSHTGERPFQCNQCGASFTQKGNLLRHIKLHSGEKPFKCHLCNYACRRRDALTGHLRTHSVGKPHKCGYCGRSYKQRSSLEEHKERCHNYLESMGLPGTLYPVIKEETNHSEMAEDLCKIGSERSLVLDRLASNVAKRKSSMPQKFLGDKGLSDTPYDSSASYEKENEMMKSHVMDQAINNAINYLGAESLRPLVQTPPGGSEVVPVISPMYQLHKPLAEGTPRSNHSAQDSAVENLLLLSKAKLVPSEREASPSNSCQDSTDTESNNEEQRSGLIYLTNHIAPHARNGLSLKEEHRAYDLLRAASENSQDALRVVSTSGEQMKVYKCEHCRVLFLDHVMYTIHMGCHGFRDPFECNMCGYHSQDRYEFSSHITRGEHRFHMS

SMILES	inhibition of IKZF1 HTRF signal [1] [%]	relative growth in counter assay (HEK293FT dCK*-only) [%]	relative growth recovery (HEK293FT dCK*-IKZF1) [%]
C/C(=C\c1csc(C)n1)[C@@H]1C[C@@H]2O[C@]2(C)CCC[C@H](C)[C@H](O)[C@@H](C)C(=O)C(C)(C)[C@@H](O)CC(=O)N1 [Ixabepilone]	-13.2	-33.8	-10.8
Nc1ccc(/N=N/c2ccccc2)c(N)n1	-28.9	-3.22	-1.03
CO[C@H]1/C=C/O[C@@]2(C)Oc3c(C)c(O)c4c(O)c(c5c(c4c3C2=O)=NC2(CCN(CC(C)C)CC2)N=5)NC(=O)C(C)=CC=CC(C)[C@H](O)[C@@H](C)[C@@H](O)[C@@H](C)[C@H](OC(C)=O)[C@@H]1C (some centres not stated) [Rifabutin]	0.83	3.92	-0.05
Cc1ccnc(NS(=O)(=O)c2ccc(N)cc2)n1	-32.2	1.25	1.5
O=C1c2ccccc2C(Cc2ccncc2)(Cc2ccncc2)c2ccccc21	-38.8	-4.37	5.88
CCNC(=O)Nc1ccc(-c2nc3c(c(N4CCOC[C@@H]4C)n2)CCN(C2COC2)C3)cc1	68.5	-31.5	-12.3
C=CC(=O)Nc1cccc(Oc2nc(Nc3ccc(N4CCN(C)CC4)cc3)ncc2Cl)c1	23.4	-29.5	-9.69
CCCCCNC(=N)N/N=C/c1c[nH]c2ccc(OC)cc12	-1.99	-5.1	-2.16
CC(NCCC(c1ccccc1)c1ccccc1)c1ccccc1 (configuration not stated) [fendiline]	-38	-1.99	2.01
Cc1cc(/C=C/c2ccc3cc(N(C)C)ccc3[n+]2C)c(C)n1-c1ccccc1.Cc1cc(/C=C/c2ccc3cc(N(C)C)ccc3[n+]2C)c(C)n1-c1ccccc1 [pyrvinium]	76.3	-34.4	-13.1
CCCS(=O)c1ccc2nc(NC(=O)OC)[nH]c2c1 (configuration not stated) [Albendazole Oxide (Ricobendazole)]	24.3	-7.11	-2.83
CCCOc1ccc2nc(NC(=O)OC)[nH]c2c1	-18.4	-15.2	-2.92
Cc1cccc(CCN2CCC(C(=O)c3ccc(NS(C)(=O)=O)cc3)CC2)n1	-18.6	-7.85	-0.45
Cc1cccc(C)c1NC(=O)C[N+](C)(C)C	-41.2	0.1	-1.7
CC(CCc1ccc(O)cc1)NCCc1ccc(O)c(O)c1 (configuration not stated) [Dobutamine HCl]	18.6	-5.22	-1.12
NC(=O)c1ccc[n+]([C@@H]2O[C@H](COP(=O)(O)OP(=O)(O)OC[C@H]3O[C@@H](n4cnc5c(N)ncnc54)[C@H](O)[C@@H]3O)[C@@H](O)[C@H]2O)c1	-23.1	5.09	1.08
CC(C)(C)c1ccc(/C=C/C(=O)Nc2ccc3c(c2)OCCO3)cc1	-32	-1.73	0.45
C=CC(=O)c1ccc2ccccc2c1 [JAK3-inhibitor-V]	-28.5	-15.1	0.695
CC(C)/N=c1\cc2n(-c3ccc(Cl)cc3)c3ccccc3nc-2cc1Nc1ccc(Cl)cc1	16.2	-8.1	0.915
CC(C)c1ccc(NC(=O)Cn2cnc3c2c(=O)n(C)c(=O)n3C)cc1	12.2	-3.63	-1.03

SMILES	inhibition of IKZF1 HTRF signal [1] [%]	relative growth in counter assay (HEK293FT dCK*-only) [%]	relative growth recovery (HEK293FT dCK*-IKZF1) [%]
CO[C@H]1/C=C/O[C@@]2(C)Oc3c(C)c(O)c4c(O)c(c(C=NN5CCN(C)CC5)c(O)c4c3C2=O)NC(=O)C(C)=CC=CC(C)[C@@H](O)[C@@H](C)[C@H](O)[C@H](C)[C@@H](OC(C)=O)[C@H]1C (some centres not stated) [Rifampin (Rifampicin)]	-102	-0.8	-2.73
CC(C)(C#N)c1ccc(N2C(=O)OCc3cnc4ccc(-c5cnc6ccccc6c5)cc4c32)cc1	17.1	3.56	-2.14
COC1=C(OC)C(=O)C(CCCCCCCCCCO)=C(C)C1=O	41.8	-5.9	-2.21
C[C@H]1O[C@@H](O[C@H]2[C@@H](O)C[C@H](O[C@H]3[C@@H](O)C[C@H](O[C@H]4CC[C@]5(C)C6C[C@@H](O)[C@]7(C)[C@@H](C8=CC(=O)OC8)CC[C@]7(O)C6CC[C@@H]5C4)O[C@@H]3C)O[C@@H]2C)C[C@H](O)[C@@H]1O (some centres not stated)	68.6	-34.9	-12.4
CN(C)C(=O)C(CCN1CCC(O)(c2ccc(Cl)cc2)CC1)(c1ccccc1)c1ccccc1 [Loperamide HCl]	3.48	-7.07	-1.04
Clc1ccc(C(Cn2ccnc2)OCc2csc3c(Cl)cccc23)c(Cl)c1 (configuration not stated) [Sertaconazole]	-18.6	3.66	1.54
CC(C)(C)C1CCc2c(sc(NC(=O)c3ccco3)c2C(=O)O)C1 (configuration not stated)	-23.8	-8.81	-0.515
CC(O)(C(=O)Nc1ccc(S(=O)(=O)c2ccccc2)cc1)C(F)(F)F (configuration not stated)	-44.3	-0.27	0.77
O=C(Nc1ccc(Cl)cc1)Nc1ccc(Cl)c(Cl)c1 [Triclocarban]	15.1	3.72	-1.68
CC(C)COCC(CN(Cc1ccccc1)c1ccccc1)N1CCCC1 (configuration not stated) [bepridil]	21.1	-3.99	-1.14
CC(=O)Nc1ncc([N+](=O)[O-])s1	6.78	5.87	-3.04
CCN(CCCCCOCC(=O)N[C@H](C(=O)N1C[C@H](O)C[C@H]1C(=O)N[C@@H](C)c1ccc(-c2scnc2C)cc1)C(C)(C)C)CCOc1ccc(C(=O)c2c(-c3ccc(O)cc3)sc3cc(O)ccc23)cc1	3.72	13.8	11
CCCCNC(=O)NS(=O)(=O)c1ccc(C)cc1	-29.8	0.26	-3.39
CCOC(=O)CC(=O)N1CCSC1COc1ccccc1OC (configuration not stated) [Moguisteine]	-1.23	6.33	-0.775
Cc1c(S(=O)(=O)O)oc2c1C(=O)C(=O)c1c-2ccc2c1CCCC2(C)C [sodium-tanshinone-ii-a-sulfonate]	20.9	4.38	-1.25
CC(C)(C)c1ccc(-c2nc3cccc(N4CCN(Cc5ccc6nccnc6c5)CC4)c3[nH]2)cc1	-23.9	5.2	9.79
CC[C@H](CO)Nc1nc(NCc2ccc(-c3ccccn3)cc2)c2ncn(C(C)C)c2n1	8.26	-34.5	-12.2
Cc1cc(N)c2ccccc2[n+]1CCCCCCCCCC[n+]1c(C)cc(N)c2ccccc21	-29.5	-14.5	-3.15
CCS(=O)(=O)N(C)[C@@H]1c2cc(C#N)ccc2OC(C)(C)[C@H]1O.CCS(=O)(=O)N(C)[C@H]1c2cc(C#N)ccc2OC(C)(C)[C@@H]1O (racemic) [chromanol-(+/-)]	-29.6	1.25	0.645
Nc1ncnc2c1c(-c1cnc3[nH]ccc3c1)nn2C1CCCC1	-13.8	-33.6	-11.3

SMILES	inhibition of IKZF1 HTRF signal [1] [%]	relative growth in counter assay (HEK293FT dCK*-only) [%]	relative growth recovery (HEK293FT dCK*-IKZF1) [%]
CCc1c2c(nc3ccc(OC(=O)N4CCC(N5CCCCC5)CC4)cc13)-c1cc3c(c(=O)n1C2)COC(=O)[C@]3(O)CC [irinotecan]	41.6	-35.4	-13.9
O=C(Nc1cc(C(F)(F)F)ccc1O)Nc1cc(C(F)(F)F)ccc1O	-27.7	-5.68	-1.77
CN1CCCC1CCOC(C)(c1ccccc1)c1ccc(Cl)cc1 (configuration not stated) [Clemastine fumarate]	11	6.63	5.08
CN(C)CC/C=C1/c2ccccc2Sc2ccc(Cl)cc21	-9.91	11.5	-0.74
COC(=O)Nc1ccc(-c2nc(N3CCOCC3)c3cnn(C4CCN(C(=O)OC)CC4)c3n2)cc1	8.25	-9.33	-2.33
CCCCCCCCCCCCCCCC[N+](C)(C)Cc1ccccc1 [Benzyldimethylhexadecylammonium chloride hydrate]	20.2	-20.7	-4.92
COc1ccc(C2CC(c3c(O)cc(C)oc3=O)=NCCS2)c(OC)c1 (configuration not stated)	-11	-32.5	-10.9
CC[C@]1(O)C[C@H]2C[N@@](CCc3c([nH]c4ccccc34)[C@@](C(=O)OC)(c3cc4c(cc3OC)N(C=O)[C@H]3[C@@](O)(C(=O)OC)[C@H](OC(C)=O)[C@]5(CC)C=CCN6CC[C@]43[C@@H]65)C2)C1 [Vincristine (sulfate)]	-10.4	-34.5	-11.7
CC(=O)Oc1ccccc1C(=O)Nc1ncc([N+](=O)[O-])s1	22.3	-5.9	0.37
O=C(O)c1cc(N=Nc2ccc(O)c(C(=O)O)c2)ccc1O [Olsalazine Na]	-197	1.54	-1.08
Cc1cc(Nc2ncc(Cl)c(Nc3ccccc3S(=O)(=O)C(C)C)n2)c(OC(C)C)cc1C1CCN(CCOCCOCCNC(=O)CNc2cccc3c2C(=O)N(C2CCC(=O)NC2=O)C3=O)CC1 (configuration not stated)	66.9	9.17	62.7
O=S(=O)(O)CCCS(=O)(=O)O	17.9	1.16	-1.31
C=CC[C@@H]1/C=C(\C)C[C@H](C)C[C@H](OC)[C@H]2O[C@@](O)(C(=O)C(=O)N3CCCC[C@H]3C(=O)O[C@H](/C(C)=C/[C@@H]3CC[C@@H](O)[C@H](OC)C3)[C@H](C)[C@@H](O)CC1=O)[C@H](C)C[C@@H]2OC [Tacrolimus]	-32.9	18.6	12.2
Cc1cc(C)nc(NS(=O)(=O)c2ccc(N)cc2)n1	-24.1	2.2	-1.69
CC(C)(C)c1ccc(C(O)CCCN2CCC(C(O)(c3ccccc3)c3ccccc3)CC2)cc1 (configuration not stated)	-24.6	-9.63	-1.42
O=c1oc2c(O)c(O)cc3c(=O)oc4c(O)c(O)cc1c4c23	5.6	-6.38	-3
COc1ccc2nc3cc(Cl)ccc3c(Nc3cc(CN4CCCC4)c(O)c(CN4CCCC4)c3)c2n1	-32.1	-29.1	-10.1
CCCCC(F)(F)C(=O)CC[C@H]1[C@H](O)CC(=O)[C@@H]1CCCCCCC(=O)O [Lubiprostone]	-43.7	-3.38	-1.27
O=C(O)c1ccc(/C=C2/SC(=S)N(c3cccc(C(F)(F)F)c3)C2=O)cc1	-26.9	-1.87	-0.07
